This passage reports growth results from PubChem BioAssay (NCI).

About 83,000 compounds went through this panel and 20% of them were active in at least one assay; those are over-represented in the sample as a whole.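 Testing used 96-well plates and a 48-hour single-concentration exposure. Example: -40 means 40% of the starting cells died.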 Values without a mark were called inactive. Activity calls are given as the source filed them. The calls were made as follows: active = growth percent below 10; inactive = the rest.

The experiment deals with MDA-MB-468 breast. Put plainly: NCI-60 one-dose screen, 48 h (100 = growth as untreated, 0 = no growth, -100 = all killed). The conditions noted are these: 10 µM unless noted.
On to `Cc1ccc(-n2nc3n(/c2=N\C(=O)NS(=O)(=O)c2ccc(C)cc2)CCN3C2=NCCN2)cc1`, for which the growth was 114%.
For `COc1ccc(N=C2NN=C(c3c[nH]c4ccccc34)CS2)cc1OC`, the growth was 10.5%.
For `C[C@@H](C(=O)NCCCC#Cc1cnc(Nc2ccc(C#N)cc2)nc1NC1CC1)N(C)C(=O)/C=C/CN(C)C` the value was 39.2%.
The same measure for `O=C(CCCCCCN1CC(=O)N2[C@@H](c3ccccc3)c3[nH]c4ccccc4c3C[C@H]2C1=O)NO`: 53.7%; for `Cc1oc(-c2ccc(Cl)cc2Cl)cc1C(=O)Nc1nccs1`: 94.4%.
Regarding `Cc1cc(Nc2cc(N3CCN(C)CC3)nc(/C=C/c3ccccc3)n2)n[nH]1`, the growth is -17.8% (active).
For `C=C1C(=O)O[C@H]2[C@H]1CC/C(COC(=O)/C=C\C(=O)NCc1ccc(Cn3c(=O)sn(-c4ccc(C#N)cc4)c3=O)cc1)=C\CC[C@@]1(C)O[C@@H]21` the value was -87.6% (active).
Consider `Brc1cccc(-c2cc(-c3cnc4c(c3)OCCO4)n[nH]2)c1`, for which the growth is 7.76% (active).
